BAZ2B inh – BAZ2B (human) inhibition | Q9UIF8 | hit rate 4.4% among 360,000 | AlphaScreen BAZ2B-H3K14Ac peptide displacement | Potency, µM (top dose mostly 114 µM), for the others: at the top dose activity change, negative = inhibition, most hits filed as inhibitors; note: potency is the fitted concentration of half-maximal effect; % is set by controls: 0 for no effect and ±100 for the full control effect; nearly all actives have a fitted effect of over 60% in size
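BAZ2B 50 nM plus b-H3(5-23)K14Ac 50 nM, PBS pH 7.4/0.01% Tween-20, 30 min RT; compound added (max 110 uM), 30 min RT; streptavidin donor/Ni-chelate acceptor beads 10 ug/mL final, 20 min dark; AlphaScreen read.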
Six1-Eya2 inh – Six1/Eya2 interaction inhibition | Q15475+O00167 | AID 651725 | hit rate 0.56% among 360,000 | activity change, % (concentration not given with the values) | AlphaScreen GST-Six1/His-Eya2 binding, biochemical; stronger effect = lower value; in the data active = activity change below about -65%; inconclusive = mostly about -30% to -63%; note: % is set by controls: 0 for no effect and ±100 for the full control effect
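Compounds are tested against tagged Six1 and Eya2 proteins bridged by glutathione donor and nickel acceptor beads; after a one-hour incubation at 37 °C without light, AlphaScreen emission is recorded.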
HP1b binding inh – HP1-beta chromodomain-methylated histone interaction inhibition | AlphaScreen HP1-beta / biotin-H3K9me3 peptide binding | P83916 | hit rate 0.56% among 390,000 | AID 540317 | Potency, µM (series often up to 114 µM), inactives show at the top dose activity change, negative = inhibition, usual class: inhibitors; note: potency is the fitted concentration of half-maximal effect; nearly all actives have a fitted effect of over 70% in size
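Compound inhibition of the preformed complex between 50 nM HP1-beta and 50 nM biotinylated H3K9me3 peptide was read by AlphaScreen. Buffer was PBS pH 7.4 with 0.01% Tween-20. Incubations ran 30 min at room temperature, with 10 ug/mL donor/acceptor beads.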
CtBP-E1A inh – inhibitors of CtBP/E1A interaction | activity change, % (concentration not given with the values) | hit rate 0.49% among 340,000 | AlphaScreen GST-E1A/His-CtBP binding, 1536-well; stronger effect = lower value; in the data active = activity change below about -65%; inconclusive = mostly about -30% to -63%; note: % is set by controls: 0 for no effect and ±100 for the full control effect
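Protein mix (5X: 125 nM each GST-E1A, His-CtBP) was incubated with pinned compound 2 h at 37 deg C in dark, in 50 mM Tris pH 8.0 buffer with 300 mM NaCl. Glutathione donor and nickel acceptor beads followed; AlphaScreen signal read after 1 h.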
TDP1 inh – TDP1 (human) enzyme inhibition; Q9NUW8; recombinant TDP1, AlphaScreen DNA substrate cleavage; Potency, µM (highest dose often 130 µM), inactives show at the highest dose activity change, negative = inhibition, usual class: inhibitors; hit rate 0.28% among 350,000; AID 485290; note: potency is the fitted concentration of half-maximal effect; % is set by controls: 0 for no effect and ±100 for the full control effect; nearly all actives have a fitted effect of over 40% in size
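Recombinant human Tdp1 (E. coli-expressed, 1 nM final) preincubated with compounds 15 min at room temperature, then 5'-biotin/3'-phosphotyrosine-FITC DNA substrate (15 nM final) added for 5 min. AlphaScreen beads (10 ug/ml final) added 10 min; cleavage lowers signal.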
JMJD2A Tudor – inhibitors of human JMJD2A Tudor domain | hit rate 4.4% among 390,000 | Potency, µM (series often up to 114 µM), inactives show at the highest dose activity change, negative = inhibition, hits mostly inhibitors | AlphaScreen JMJD2A-Tudor / H3K4me3 peptide binding | O75164 | AID 504339; note: potency is the fitted concentration of half-maximal effect; % is set by controls: 0 for no effect and ±100 for the full control effect; nearly all actives have a fitted effect of over 50% in size
12-hLO 8HQ R1 – blocks human 12-lipoxygenase product formation in cuvette; Potency, µM, usual class: inhibitors; shares compounds with BAZ2B inh; AID 2163; hit rate 60% among 35; purified 12-hLO, cuvette UV 234 nm product formation;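 active = compounds that slowed 12-hLO product formation enough to yield a measured IC50 potency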
Target sequence (P18054 whole entry, looked up): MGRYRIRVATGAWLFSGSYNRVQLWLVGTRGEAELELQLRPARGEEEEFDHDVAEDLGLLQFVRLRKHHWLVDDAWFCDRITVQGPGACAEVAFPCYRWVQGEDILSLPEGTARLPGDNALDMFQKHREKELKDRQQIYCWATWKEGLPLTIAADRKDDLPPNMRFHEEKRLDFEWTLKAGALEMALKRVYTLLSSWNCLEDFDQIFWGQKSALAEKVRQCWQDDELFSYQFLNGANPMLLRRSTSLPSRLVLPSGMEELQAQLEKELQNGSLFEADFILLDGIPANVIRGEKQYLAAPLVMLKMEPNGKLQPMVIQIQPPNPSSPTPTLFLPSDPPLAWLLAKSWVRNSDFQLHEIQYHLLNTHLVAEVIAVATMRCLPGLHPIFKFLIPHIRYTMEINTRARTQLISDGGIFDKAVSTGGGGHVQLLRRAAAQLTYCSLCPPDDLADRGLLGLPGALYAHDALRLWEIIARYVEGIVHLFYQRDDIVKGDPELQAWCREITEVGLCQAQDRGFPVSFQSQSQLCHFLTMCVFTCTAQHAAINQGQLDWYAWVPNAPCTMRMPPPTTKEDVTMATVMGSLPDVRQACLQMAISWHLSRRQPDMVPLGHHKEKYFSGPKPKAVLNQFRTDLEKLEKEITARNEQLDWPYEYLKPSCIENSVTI
KDM4E inh – inhibitors of human JMJD2E demethylase, 8HQ series round 1 | shares compounds with BAZ2B inh | JMJD2E demethylase, FDH-coupled NADH fluorescence (FDH is formaldehyde dehydrogenase) | Potency, µM (highest dose often 57 µM), without a hit: at the top dose activity, negative = inhibition, hits mostly inhibitors | hit rate 89% among 130
ME-1 growth – ME-1 cell growth inhibition; shares compounds with BAZ2B inh; ME-1 cell proliferation, ATP luminescence, 48 h; Potency, µM (highest dose often 56.1 µM), without a hit: at the highest dose activity change, negative = inhibition, usual class: inhibitors; hit rate 20% among 140
Numbers without * were called inactive; i = inactive; ? = inconclusive; / = no result given; [ ] = remark or other dose. In the library only some 5.3% were active in any assay of this set; here they are far more common. Unless noted, calls come from the whole dose curve; as a rule, active = well fitted curve in the direction sought with a large enough effect; inconclusive = small, poorly fitted or top-dose-only effect, or another doubt; inactive = no such curve, though single readings can be large; an effect the other way counts as inactive or inconclusive.

SMILES	BAZ2B inh	Six1-Eya2 inh	HP1b binding inh	CtBP-E1A inh	TDP1 inh	JMJD2A Tudor	ME-1 growth	others
O=C(O[C@@H]1OC2COC(=O)c3cc(O)c(O)c(O)c3-c3c(cc(O)c(O)c3O)C(=O)O[C@@H]([C@H]1O)[C@@H]2O)c1cc(O)c(O)c(O)c1	0.79µM*	?	-74%	-15	-4%	/	?
CCOC(=O)c1cc(C#N)c(SCC(N)=O)[nH]c1=O	-11%	1	31%	/	-10%	-13%	/
CCOc1cc(CNC(=O)NC2COc3ccccc3C2)cc(OCC)c1OCC (stereo unspecified)	7%	/	31%[57 µM]	/	5%	-11%	/
C[C@H](NCc1ccccc1)c1ccccc1	/	/	/	/	6%	/	/
CC(C)=CCC/C(C)=C/CO/N=C1/C[C@@H](O)[C@@H](O)[C@@H]2[C@@H]3C(=O)N([C@@H](C)c4ccccc4)C(=O)[C@H]3CC[C@H]12	/	/	/	/	4%[21 µM]	/	/
CC(=O)NC(c1ccco1)c1cc(F)c2cccnc2c1O (stereo unspecified)	20µM*	/	23%	/	1%	56µM*	/	12-hLO 8HQ R1=5µM*;KDM4E inh=29µM*
CC(C)=CCc1c(O)cc2oc3c(CC=C(C)C)c(O)c(O)c(CC=C(C)C)c3c(=O)c2c1O	50µM*	-8	4%	1	/	50µM*	/
CC(=O)NC(c1cccs1)c1cc(F)c2cccnc2c1O (stereo unspecified)	25µM*	/	14%	/	1%	79µM*	/	12-hLO 8HQ R1=2µM*;KDM4E inh=29µM*
COC(=O)c1ccccc1NC(=O)CSc1nc2ccsc2c(=O)n1CCC(C)C	4%	/	31%	/	5%	-23%	/
COc1ccc(NC(=O)c2c(N)c(C(=O)c3ccc(C)cc3)n3ccccc23)cc1OC	6%	/	41%	/	8%	-16%	/
O=C(CCCN1C(=O)/C(=C/c2cccs2)SC1=S)Nc1cccc(O)c1	?	-18	?	-28	/	40µM*	/
CCOC(=O)O[C@]1(C(=O)OCCl)CC[C@@H]2[C@H]3CCC4=CC(=O)C=C[C@]4(C)[C@@H]3[C@@H](O)C[C@@]21C	/	/	/	/	4%	/	/
CCOC(=O)c1c(C)[nH]c(N=Nc2ccc(C)cc2C)c1C	14µM*	-11	22µM*	-15	12%	50µM*	/
C=C1c2cccc(O)c2C(O)=C2C(=O)[C@@]3(O)C(O)=C(C(N)=O)C(=O)[C@@H](N(C)C)[C@@H]3[C@@H](O)[C@H]12	/	/	/	/	/	/	-3%
COc1ccc(C(=O)C2CCCN(Cc3cccn3-c3cccnc3)C2)cc1OC (stereo unspecified)	-27%	-12	-14%	-5	/	-36%	/
Cc1ccc(-n2c(CCc3nc4ccccc4[nH]3)n[nH]c2=S)cc1	-6%	10	-2%	11	6%	7.9µM*	/
CCC(=O)NC(c1cccs1)c1cc([N+](=O)[O-])c2cccnc2c1OC (stereo unspecified)	?	/	/	/	/	/	/	12-hLO 8HQ R1=i;KDM4E inh=4.6µM*
O=C1CSC(=S)N1/N=C/c1ccc(O)c(O)c1O	2.8µM*	-91*	1.8µM*	-94*	?	3.2µM*	?
Nc1nc(-c2ccc3c(c2)NC(=O)CO3)cs1	?	-1	-1%	-2	12%	?	-2%[25.6 µM]

Screening data (PubChem BioAssay)
